# Data: PubChem BioAssay (EPA / NIEHS)
# Inconclusive results are not listed. Active and inactive are the calls of the source. Rule for the calls, unless noted: active = hit-call score of the fitted dose curve at least 0.9, where 1 is the maximum; inactive = score below 0.9.
# Tests used:
# [1] = ATG_PBREM_CIS: Attagene CIS-FACTORIAL HepG2 Assay for human Phenobarbital-responsive Enhancer Module (PBREM) (AID 2282955); settings: HepG2 PBREM cis-reporter, Attagene multiplexed transcription; actives raise or lower the signal
# Procedure, shortened: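 Fluorescence of labelled reporter cDNA fragments, resolved by capillary electrophoresis, gives mRNA induction in transfected HepG2 cells treated for 24 h; DMSO serves as negative control and baseline.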
# [2] = target: Paired box protein Pax-6 (Homo sapiens) (UniProt P26367); assay: ATG_Pax6_CIS: Attagene CIS-FACTORIAL HepG2 Assay for human Paired Box 6 (PAX6) (AID 2282956); settings: HepG2 CIS-FACTORIAL PAX6 reporter transcription, RNA readout; actives raise or lower the signal
# Procedure, shortened: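 Read-out is reporter transcript level, measured by RT-PCR with fluorescent primer extension and capillary electrophoresis after 24 h dosing of transfected HepG2 cells. Activity in either direction fitted relative to DMSO control.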
# [3] = ATG_PXRE_CIS: Attagene CIS-FACTORIAL HepG2 Assay for human Pregnane X Receptor Element (PXRE) (AID 2282957); settings: HepG2 Attagene CIS-FACTORIAL PXRE reporter, mRNA; actives raise or lower the signal
# Procedure, shortened: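 Fluorescent capillary electrophoresis of amplified reporter cDNA gave the signal, collected 24 h after dosing HepG2 cells that held transfected cis-element reporter constructs.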
# [4] = ATG_PPRE_CIS: Attagene CIS-FACTORIAL HepG2 Assay for human Peroxisome Proliferator-activated Response Element (PPRE) (AID 2282958); settings: HepG2 PPRE cis-element reporter, Attagene transcription factor profiling; actives raise or lower the signal
# Procedure, shortened: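 Cells are first transfected transiently with the multiplexed reporter library, then dosed for 24 h. Total RNA is reverse-transcribed, amplified, fluorescently end-labeled and HpaI-cut before capillary electrophoresis; activity is fitted bidirectionally against DMSO controls.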
# [5] = ATG_Sox_CIS: Attagene CIS-FACTORIAL HepG2 Assay for human SRY-box transcription factor (SOX) (AID 2282960); settings: HepG2 Attagene cis-factorial SOX reporter, mRNA; actives raise or lower the signal
# Procedure, shortened: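 Transient MRTU transfection of HepG2; 24 h compound incubation; TriZol RNA, oligo(dT) RT, PCR, 6-FAM primer extension, HpaI cut, CE. Bidirectional fit, DMSO = baseline.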
# [6] = target: Transcription factor Sp1 (Homo sapiens) (UniProt P08047); assay: ATG_Sp1_CIS: Attagene CIS-FACTORIAL HepG2 Assay for human Specificity Protein 1 (Sp1) (AID 2282961); settings: HepG2 Sp1 cis-reporter transcription, actives raise or lower the signal
# Procedure, shortened: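 Endogenous Sp1 activity was gauged in human liver HepG2 cells bearing transfected reporter units under a cis-regulating promoter. After 24 h dosing, reporter mRNA was quantified by RT-PCR with capillary electrophoresis, and activity fitted bidirectionally versus DMSO.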
# [7] = ATG_SREBP_CIS: Attagene CIS-FACTORIAL HepG2 Assay for human Sterol Regulatory Element Binding (SREBP) (AID 2282962); settings: HepG2 Attagene cis-factorial SREBP reporter, mRNA; actives raise or lower the signal
# Procedure, shortened: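 Endogenous SREBP activity read as cis-element-driven reporter transcript in transiently transfected HepG2, 24 h post-dosing; quantified via RT-PCR plus capillary electrophoresis of fluorescent fragments. Gain or loss of signal fitted relative to DMSO baseline.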
# [8] = target: Signal transducer and activator of transcription 3 (Homo sapiens) (UniProt P40763); assay: ATG_STAT3_CIS: Attagene CIS-FACTORIAL HepG2 Assay for human Signal Transducer and Activator of Transcription 3 (STAT3) (AID 2282963); settings: HepG2, Attagene cis-factorial STAT3 reporter transcription; actives raise or lower the signal
# Procedure, shortened: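 Uses human liver HepG2 transiently carrying cis-regulated reporter transcription units. Following 24 h dosing, reporter mRNA induction was detected by RT-PCR and capillary electrophoresis, analysed bidirectionally versus DMSO.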
# [9] = ATG_TA_CIS: Attagene CIS-FACTORIAL HepG2 Assay for human TA Basal Promoter (AID 2282964); settings: HepG2 Attagene CIS-factorial TA basal promoter reporter; actives raise or lower the signal
# Procedure, shortened: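 HepG2 cells transiently transfected with multiplexed cis-promoter reporter units, dosed 24 h. Reporter mRNA measured by RT-PCR, 6-FAM labelling, HpaI digestion and capillary electrophoresis; bidirectional fit versus DMSO baseline, serving as background control.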
# [10] = ATG_TCF_b_cat_CIS: Attagene CIS-FACTORIAL HepG2 Assay for human T-Cell-Factor with beta-catenin (TCF/b-cat) (AID 2282965); settings: HepG2 TCF/beta-catenin cis-reporter transcription, actives raise or lower the signal
# Procedure, shortened: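 In this cis-format system, transfected HepG2 cells report endogenous transcription factor activity. Readout after 24 h exposure is reporter transcript abundance from RT-PCR and capillary electrophoresis, analysed for gain or loss of signal versus DMSO.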
# [11] = ATG_TAL_CIS: Attagene CIS-FACTORIAL HepG2 Assay for human TAL Basal Promoter (AID 2282966); settings: HepG2 Attagene cis-factorial TAL promoter reporter; actives raise or lower the signal;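 note: background control endpoint measuring basal TAL promoter reporter mRNA not a specific factor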
# Procedure, shortened: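 Transiently transfected HepG2 (cis-regulated reporter units), 24 h treatment, mRNA read by fluorescent CE after RT-PCR; bidirectional fit, DMSO baseline.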
# [12] = ATG_TGFb_CIS: Attagene CIS-FACTORIAL HepG2 Assay for human Transforming Growth Factor (TGF) (AID 2282967); settings: HepG2 Attagene CIS TGFb reporter, mRNA transcription; actives raise or lower the signal
# Procedure, shortened: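 HepG2 cells transiently transfected with cis-promoter-driven multiplexed reporter units; 24 h compound exposure. Reporter mRNA measured by RT-PCR, 6-FAM labeling, HpaI digestion and capillary electrophoresis; bidirectional fit versus DMSO baseline.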
# [13] = ATG_VDRE_CIS: Attagene CIS-FACTORIAL HepG2 Assay for human Vitamin D Receptor Element (VDRE) (AID 2282968); settings: HepG2 VDRE cis-reporter transcription, actives raise or lower the signal
# Procedure, shortened: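 Transfected HepG2 reporter cells, chemical treatment 24 h. RNA isolated, cDNA amplified with reporter-specific primers, products analysed by capillary electrophoresis. Endpoint fitted in both directions versus DMSO.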
# [14] = target: Estrogen receptor (Homo sapiens) (UniProt P03372); assay: ATG_ERa_TRANS: Attagene TRANS-FACTORIAL HepG2 Assay for human Estrogen Receptor alpha (ERa) (AID 2282970; active = hit-call score of the fitted dose curve at least 0.9, where 1 is the maximum); settings: HepG2 Attagene TRANS ERa GAL4 reporter, mRNA
# Procedure, shortened: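 One of 30 multiplexed endpoints from a HepG2 TRANS system, this one reports ERa-Gal4-driven reporter mRNA. Transcripts were quantified 24 hours post-dosing by fluorescent RT-PCR and capillary electrophoresis, with activity scored as induction over DMSO.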
# [15] = target: X-box-binding protein 1 (Homo sapiens) (UniProt P17861); assay: ATG_Xbp1_CIS: Attagene CIS-FACTORIAL HepG2 Assay for human X-box Binding Protein 1 (XBP1) (AID 2282972); settings: HepG2 XBP1 cis-element reporter, Attagene multiplex; actives raise or lower the signal
# Procedure, shortened: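 Reporter transcripts were quantified by RT-PCR with fluorescent primer extension and capillary electrophoresis after 24 h chemical exposure. Cells: transiently transfected HepG2 carrying cis-regulated reporter constructs; data fitted bidirectionally relative to DMSO.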
# [16] = ATG_RORE_CIS: Attagene CIS-FACTORIAL HepG2 Assay for human RAR-related Orphan Receptor Element (RORE) (AID 2282959); settings: HepG2 Attagene cis-factorial RORE reporter, mRNA; actives raise or lower the signal
# Procedure, shortened: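 Cells were HepG2 carrying transfected cis-regulated reporter constructs, dosed for 24 hours. Total RNA was reverse-transcribed and reporter cDNA amplified, fluorescently labeled and sized by capillary electrophoresis. Activity was fitted bidirectionally relative to DMSO.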
# [17] = target: Steroid hormone receptor ERR1 (Homo sapiens) (UniProt P11474); assay: ATG_ERRa_TRANS: Attagene TRANS-FACTORIAL HepG2 Assay for human Estrogen-Related Receptor alpha (ERRa) (AID 2282971; active = hit-call score of the fitted dose curve at least 0.9, where 1 is the maximum); settings: HepG2 Attagene TRANS reporter, ERRa transactivation
# Procedure, shortened: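 HepG2 cells transiently transfected with multiplexed GAL4-UAS reporter units reading chimeric ERRa-Gal4 activity; 24 h compound exposure. Reporter mRNA measured by RT-PCR, 6-FAM labelling, HpaI digest and capillary electrophoresis; gain of signal fitted versus DMSO baseline.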
# [18] = target: Nuclear receptor subfamily 1 group I member 3 (Homo sapiens) (UniProt Q14994); assay: ATG_CAR_TRANS: Attagene TRANS-FACTORIAL HepG2 Assay for human Constitutive Androstane Receptor (CAR) (AID 2282969; active = hit-call score of the fitted dose curve at least 0.9, where 1 is the maximum;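 note: activators raise reporter mRNA above DMSO so AC50 marks induction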); settings: HepG2 Attagene TRANS-FACTORIAL CAR reporter
# Procedure, shortened: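 Steps: transient transfection of HepG2 with multiple GAL4-UAS reporter units; 24 h compound incubation; RNA isolation, RT-PCR, 6-FAM primer extension, HpaI digest; capillary electrophoresis. Gain-of-signal relative to DMSO negative control.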
# [19] = ATG_M_19_TRANS: Attagene TRANS-FACTORIAL HepG2 Assay for M19 Transcription Factor (Internal Marker) (AID 2282974; active = hit-call score of the fitted dose curve at least 0.9, where 1 is the maximum); settings: HepG2 Attagene TRANS-FACTORIAL M19 internal marker reporter
# Procedure, shortened: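 Cells: human HepG2, transiently transfected with multiplexed reporter transcription units. Exposure: 24 h. Detection: RT-PCR of reporter mRNA with capillary electrophoresis. Analysis: gain-of-signal vs DMSO.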
# [20] = target: Androgen receptor (Homo sapiens) (UniProt P10275); assay: ATG_AR_TRANS: Attagene TRANS-FACTORIAL HepG2 Assay for human Androgen Receptor (AR) (AID 2282973; active = hit-call score of the fitted dose curve at least 0.9, where 1 is the maximum); settings: HepG2 Attagene TRANS-FACTORIAL AR reporter transcription
# Procedure, shortened: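 HepG2 cells transiently transfected with multiplexed GAL4-UAS reporter units and chimeric NR-Gal4 fusion; 24 h compound exposure. Reporter mRNA measured by RT-PCR, 6-FAM labelling, HpaI digestion and capillary electrophoresis; gain-of-signal fitted relative to DMSO baseline.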
# Chain of Signal transducer and activator of transcription 3 (Homo sapiens) (P40763 whole entry, looked up): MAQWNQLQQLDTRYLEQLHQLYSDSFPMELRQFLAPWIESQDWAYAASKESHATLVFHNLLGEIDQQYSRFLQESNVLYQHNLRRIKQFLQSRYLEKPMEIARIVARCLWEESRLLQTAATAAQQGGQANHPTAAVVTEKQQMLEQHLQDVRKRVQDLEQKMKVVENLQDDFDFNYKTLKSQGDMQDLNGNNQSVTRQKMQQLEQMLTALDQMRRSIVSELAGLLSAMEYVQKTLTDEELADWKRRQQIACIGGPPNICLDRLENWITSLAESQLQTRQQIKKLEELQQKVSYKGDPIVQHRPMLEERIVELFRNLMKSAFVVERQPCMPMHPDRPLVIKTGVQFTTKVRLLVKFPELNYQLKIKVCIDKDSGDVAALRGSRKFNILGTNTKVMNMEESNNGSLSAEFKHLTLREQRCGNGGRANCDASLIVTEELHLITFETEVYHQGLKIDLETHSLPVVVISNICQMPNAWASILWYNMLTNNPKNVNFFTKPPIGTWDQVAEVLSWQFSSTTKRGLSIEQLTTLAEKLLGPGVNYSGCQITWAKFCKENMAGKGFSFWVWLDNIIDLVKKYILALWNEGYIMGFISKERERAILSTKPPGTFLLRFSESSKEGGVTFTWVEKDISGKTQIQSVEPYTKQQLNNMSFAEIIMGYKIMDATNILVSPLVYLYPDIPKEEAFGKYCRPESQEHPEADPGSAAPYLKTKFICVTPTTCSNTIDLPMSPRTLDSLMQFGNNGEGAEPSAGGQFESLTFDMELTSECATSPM
# Chain of Estrogen receptor (Homo sapiens) (P03372 whole entry, looked up, the tested form may be a part): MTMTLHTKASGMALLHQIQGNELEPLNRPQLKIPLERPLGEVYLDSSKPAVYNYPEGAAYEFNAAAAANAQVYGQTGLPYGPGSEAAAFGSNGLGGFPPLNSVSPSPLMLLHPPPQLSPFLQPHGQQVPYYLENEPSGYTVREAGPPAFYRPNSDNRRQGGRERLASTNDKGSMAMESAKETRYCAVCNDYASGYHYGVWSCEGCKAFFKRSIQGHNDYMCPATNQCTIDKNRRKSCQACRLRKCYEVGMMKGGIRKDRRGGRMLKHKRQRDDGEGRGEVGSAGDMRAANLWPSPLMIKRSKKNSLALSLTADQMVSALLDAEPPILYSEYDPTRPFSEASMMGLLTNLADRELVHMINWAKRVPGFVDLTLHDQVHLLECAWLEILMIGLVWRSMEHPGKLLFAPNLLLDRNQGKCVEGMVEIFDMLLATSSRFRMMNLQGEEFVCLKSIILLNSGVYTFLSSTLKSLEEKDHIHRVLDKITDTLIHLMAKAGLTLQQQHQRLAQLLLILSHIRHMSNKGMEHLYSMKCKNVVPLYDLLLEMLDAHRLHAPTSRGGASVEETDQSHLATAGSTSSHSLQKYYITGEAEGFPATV
# Chain of Steroid hormone receptor ERR1 (Homo sapiens) (P11474 whole entry, looked up, the tested form may be a part): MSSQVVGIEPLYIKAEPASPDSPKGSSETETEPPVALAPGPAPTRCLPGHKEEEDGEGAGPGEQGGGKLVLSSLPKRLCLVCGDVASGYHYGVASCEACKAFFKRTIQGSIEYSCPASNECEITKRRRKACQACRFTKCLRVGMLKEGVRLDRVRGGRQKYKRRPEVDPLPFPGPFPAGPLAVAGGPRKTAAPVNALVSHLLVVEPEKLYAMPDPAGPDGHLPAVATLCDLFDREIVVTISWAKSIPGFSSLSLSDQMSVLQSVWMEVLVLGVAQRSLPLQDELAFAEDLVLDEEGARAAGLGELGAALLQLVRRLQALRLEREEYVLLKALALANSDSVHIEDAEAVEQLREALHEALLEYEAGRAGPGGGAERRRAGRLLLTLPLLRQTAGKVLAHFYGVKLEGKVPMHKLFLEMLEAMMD
# Chain of Paired box protein Pax-6 (Homo sapiens) (P26367 whole entry, looked up): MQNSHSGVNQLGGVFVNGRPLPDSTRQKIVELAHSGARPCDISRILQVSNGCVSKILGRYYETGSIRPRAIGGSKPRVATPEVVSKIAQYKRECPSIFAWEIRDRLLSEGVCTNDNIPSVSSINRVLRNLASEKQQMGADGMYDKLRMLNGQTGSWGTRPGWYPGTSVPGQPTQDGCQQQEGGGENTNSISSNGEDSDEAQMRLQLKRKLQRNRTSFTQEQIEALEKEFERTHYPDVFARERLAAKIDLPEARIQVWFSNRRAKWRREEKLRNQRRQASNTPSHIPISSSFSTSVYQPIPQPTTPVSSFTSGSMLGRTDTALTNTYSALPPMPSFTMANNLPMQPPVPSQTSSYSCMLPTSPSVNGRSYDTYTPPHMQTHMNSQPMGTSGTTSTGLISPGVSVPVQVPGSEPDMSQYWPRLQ
# Chain of X-box-binding protein 1 (Homo sapiens) (P17861 whole entry, looked up): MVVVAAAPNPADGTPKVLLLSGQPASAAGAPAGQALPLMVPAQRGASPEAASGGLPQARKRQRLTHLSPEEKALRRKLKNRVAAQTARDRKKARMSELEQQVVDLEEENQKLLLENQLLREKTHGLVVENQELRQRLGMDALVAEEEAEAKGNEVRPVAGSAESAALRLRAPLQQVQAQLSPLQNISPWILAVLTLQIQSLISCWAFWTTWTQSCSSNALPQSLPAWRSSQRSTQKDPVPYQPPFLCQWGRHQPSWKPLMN
# Chain of Transcription factor Sp1 (Homo sapiens) (P08047 whole entry, looked up): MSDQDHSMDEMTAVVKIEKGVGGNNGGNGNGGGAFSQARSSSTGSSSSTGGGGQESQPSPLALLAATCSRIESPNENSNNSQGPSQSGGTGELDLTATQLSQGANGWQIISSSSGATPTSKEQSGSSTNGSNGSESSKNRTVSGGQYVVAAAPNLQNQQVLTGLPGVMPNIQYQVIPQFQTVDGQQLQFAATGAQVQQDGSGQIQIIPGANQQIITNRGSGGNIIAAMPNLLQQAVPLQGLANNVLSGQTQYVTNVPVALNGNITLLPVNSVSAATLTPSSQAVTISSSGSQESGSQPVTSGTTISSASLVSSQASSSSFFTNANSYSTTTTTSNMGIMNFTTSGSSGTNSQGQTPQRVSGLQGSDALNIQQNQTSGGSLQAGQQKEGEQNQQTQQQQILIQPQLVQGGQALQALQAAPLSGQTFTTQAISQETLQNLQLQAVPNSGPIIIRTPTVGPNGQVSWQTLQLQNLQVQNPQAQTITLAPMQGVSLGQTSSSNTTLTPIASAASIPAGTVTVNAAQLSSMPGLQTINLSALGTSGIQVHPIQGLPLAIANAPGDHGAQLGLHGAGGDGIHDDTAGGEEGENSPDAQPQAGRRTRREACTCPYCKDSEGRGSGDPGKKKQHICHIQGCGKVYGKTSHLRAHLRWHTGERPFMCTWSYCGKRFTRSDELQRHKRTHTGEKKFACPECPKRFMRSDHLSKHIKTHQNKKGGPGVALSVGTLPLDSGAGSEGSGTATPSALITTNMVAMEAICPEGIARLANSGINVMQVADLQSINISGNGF
# Chain of Nuclear receptor subfamily 1 group I member 3 (Homo sapiens) (Q14994 whole entry, looked up, the tested form may be a part): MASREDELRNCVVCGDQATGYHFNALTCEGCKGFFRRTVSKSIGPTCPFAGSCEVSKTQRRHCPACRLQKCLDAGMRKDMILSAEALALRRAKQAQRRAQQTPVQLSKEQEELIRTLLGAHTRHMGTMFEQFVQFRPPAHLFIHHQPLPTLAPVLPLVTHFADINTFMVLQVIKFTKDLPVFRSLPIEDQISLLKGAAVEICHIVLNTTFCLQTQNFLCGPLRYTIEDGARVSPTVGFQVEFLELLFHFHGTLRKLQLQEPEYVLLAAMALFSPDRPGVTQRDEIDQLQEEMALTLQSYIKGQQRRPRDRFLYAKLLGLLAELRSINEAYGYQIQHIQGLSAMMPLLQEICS
# Chain of Androgen receptor (Homo sapiens) (P10275 whole entry, looked up, the tested form may be a part): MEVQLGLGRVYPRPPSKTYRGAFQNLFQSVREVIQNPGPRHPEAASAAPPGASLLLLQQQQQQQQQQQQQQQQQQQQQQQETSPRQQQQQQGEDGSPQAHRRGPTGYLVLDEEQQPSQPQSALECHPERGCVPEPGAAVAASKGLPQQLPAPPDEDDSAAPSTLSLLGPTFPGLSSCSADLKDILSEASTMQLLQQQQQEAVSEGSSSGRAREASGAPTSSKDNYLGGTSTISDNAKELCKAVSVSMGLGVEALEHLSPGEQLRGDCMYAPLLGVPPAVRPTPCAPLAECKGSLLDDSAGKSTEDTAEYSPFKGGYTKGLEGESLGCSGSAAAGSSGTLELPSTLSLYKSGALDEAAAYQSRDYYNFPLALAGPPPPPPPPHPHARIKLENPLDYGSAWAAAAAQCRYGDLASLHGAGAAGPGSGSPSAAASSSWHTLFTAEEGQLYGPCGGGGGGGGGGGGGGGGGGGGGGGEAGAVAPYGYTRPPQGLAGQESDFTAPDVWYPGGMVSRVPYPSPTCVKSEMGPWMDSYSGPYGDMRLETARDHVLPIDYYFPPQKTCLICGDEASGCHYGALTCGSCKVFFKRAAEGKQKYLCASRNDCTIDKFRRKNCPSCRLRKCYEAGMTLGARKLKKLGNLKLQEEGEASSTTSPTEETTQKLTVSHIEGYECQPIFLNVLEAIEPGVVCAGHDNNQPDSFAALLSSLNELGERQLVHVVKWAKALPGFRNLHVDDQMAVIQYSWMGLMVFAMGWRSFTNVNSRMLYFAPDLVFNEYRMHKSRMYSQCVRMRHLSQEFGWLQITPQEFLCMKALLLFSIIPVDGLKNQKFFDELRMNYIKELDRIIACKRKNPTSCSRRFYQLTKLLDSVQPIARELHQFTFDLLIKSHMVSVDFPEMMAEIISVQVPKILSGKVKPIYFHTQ
compound,measurement,setting,value
O=S(=O)(c1ccc(O)cc1)c1ccc(O)cc1,outcome,[1],inactive
same,outcome,[2],inactive
same,AC50,[3],35.9 µM (active)
same,outcome,[4],inactive
same,outcome,[5],inactive
same,outcome,[6],inactive
same,outcome,[7],inactive
same,outcome,[8],inactive
same,outcome,[9],inactive
same,outcome,[10],inactive
same,outcome,[11],inactive
same,outcome,[12],inactive
same,outcome,[13],inactive
same,AC50,[14],1.06 µM (active)
same,outcome,[15],inactive
CCOP(=S)(OCC)SCSCC,outcome,[2],inactive
same,AC50,[3],11.7 µM (active)
same,AC50,[4],176 µM (active)
same,outcome,[5],inactive
same,outcome,[6],inactive
same,outcome,[7],inactive
same,outcome,[8],inactive
same,outcome,[9],inactive
same,outcome,[10],inactive
same,outcome,[12],inactive
same,AC50,[13],35.4 µM (active)
same,AC50,[14],27.4 µM (active)
same,outcome,[15],inactive
CCC(C)(C)c1ccc(O)cc1,outcome,[2],inactive
same,AC50,[3],9.13 µM (active)
same,outcome,[16],inactive
same,outcome,[6],inactive
same,AC50,[7],20 µM (active)
same,outcome,[8],inactive
same,outcome,[9],inactive
same,outcome,[10],inactive
same,outcome,[11],inactive
same,outcome,[12],inactive
same,outcome,[13],inactive
same,AC50,[14],2.25 µM (active)
same,outcome,[17],inactive
same,outcome,[15],inactive
CC(Cc1ccc(OCC(=O)O)cc1)NCC(O)c1csc(C(F)(F)F)n1 (stereo unspecified),outcome,[1],inactive
same,outcome,[2],inactive
same,outcome,[3],inactive
same,outcome,[16],inactive
same,outcome,[5],inactive
same,outcome,[6],inactive
same,outcome,[7],inactive
same,outcome,[8],inactive
same,outcome,[9],inactive
same,outcome,[10],inactive
same,outcome,[12],inactive
same,outcome,[13],inactive
same,outcome,[18],inactive
same,outcome,[15],inactive
same,outcome,[19],inactive
O=C(O)C(Cl)Cl,outcome,[2],inactive
same,outcome,[3],inactive
same,outcome,[4],inactive
same,outcome,[16],inactive
same,outcome,[6],inactive
same,outcome,[7],inactive
same,outcome,[8],inactive
same,outcome,[9],inactive
same,outcome,[10],inactive
same,outcome,[11],inactive
same,outcome,[12],inactive
same,outcome,[15],inactive
Nc1ccc2ccccc2c1,outcome,[1],inactive
same,outcome,[2],inactive
same,outcome,[3],inactive
same,outcome,[16],inactive
same,outcome,[5],inactive
same,outcome,[6],inactive
same,outcome,[7],inactive
same,outcome,[8],inactive
same,outcome,[9],inactive
same,outcome,[10],inactive
same,outcome,[11],inactive
same,outcome,[12],inactive
same,outcome,[13],inactive
same,outcome,[18],inactive
same,outcome,[14],inactive
same,outcome,[17],inactive
same,outcome,[15],inactive
same,outcome,[19],inactive
O=C(O)C(F)(F)OC(F)(F)C(F)(F)OC(F)(F)C(=O)O,outcome,[1],inactive
same,outcome,[2],inactive
same,outcome,[3],inactive
same,outcome,[4],inactive
same,outcome,[16],inactive
same,outcome,[6],inactive
same,outcome,[7],inactive
same,outcome,[8],inactive
same,outcome,[9],inactive
same,outcome,[10],inactive
same,outcome,[12],inactive
same,outcome,[13],inactive
same,outcome,[14],inactive
same,outcome,[17],inactive
same,outcome,[15],inactive
same,outcome,[20],inactive
O=C(O)C1C(C(=O)O)C2(Cl)C(Cl)=C(Cl)C1(Cl)C2(Cl)Cl (stereo unspecified),outcome,[1],inactive
same,outcome,[2],inactive
same,outcome,[3],inactive
same,outcome,[16],inactive
same,outcome,[6],inactive
same,outcome,[7],inactive
same,outcome,[8],inactive
same,outcome,[9],inactive
same,outcome,[10],inactive
same,outcome,[11],inactive
same,outcome,[12],inactive
same,outcome,[14],inactive
same,outcome,[15],inactive
